# Screening results: PubChem, Broad Institute
# Not all results are given here.
# aSyn UTR act = Activators via SNCA 5'UTR binding, MLPCN. activity score, % (tested at 7.5 µM), hits read low. 300,000 tested, 7.1% active. AID 1814, 2009. alpha-synuclein 5'UTR reporter, activators screen; in the data active means activity score below about -60%
# Starred values were filed as active, the others as inactive.
SMILES,aSyn UTR act
ClC1(Cl)CC1CSc1nc2ccccc2[nH]1 (configuration not stated),-77.2*
CN=c1scc(-c2cccs2)n1/N=C/c1ccccc1O,103.3
Cc1cc(N2CCOCC2)nc2ccc(NC(=O)CCC(=O)N3CCN(c4cccc(C(F)(F)F)c4)CC3)cc12,-71.7*
O=C(O)CC1=C(Nc2ccccc2)C(=O)N(c2ccccc2)C1c1ccc(Br)cc1 (configuration not stated),-104.5*
COc1ccc(CN=Cc2[nH]c3ccc(Br)c(Cl)c3c2O)cc1,-77.7*
N#C/C(=N\Nc1ccccc1[N+](=O)[O-])C(=N)N1CCCCC1,-111.5*
Cn1c2ccccc2c(=O)c2ccc(-c3ccc4c(c3)OCO4)cc21,-144.6*
O=C(Cc1cccs1)NCc1ccc2c(c1)OCO2,-64.5*
Cc1[nH]n(C(N)=S)c(=O)c1N=Nc1cccc(C(F)(F)F)c1,-164.6*
COc1ccc(O)c(C(=O)CC(=O)c2ccccc2C)c1,-99.6*
Nc1nc(Nc2ccccc2)nc2ccccc12,-82.4*
O=c1[nH]c(/C=C/c2ccccc2[N+](=O)[O-])nc2ccccc12,-189.9*
CCN1CCN(C(=O)c2cc3c(s2)-c2c(C)cccc2OC3)CC1,-141.1*
CCc1nnc(NC(=O)c2sc3nc4c(cc3c2N)CCCCC4)s1,-138.4*
Oc1cccc2ccc(Nc3ccccn3)nc12,98.4
CCOC(=O)c1c(C)nn(-c2ccc(NC(=O)/C=C/C(=O)O)cc2)c1C,92.4
CC(=O)c1ccc(NC(=S)NCCc2ccc(S(N)(=O)=O)cc2)cc1,-79.6*
O=C(/C=C/c1ccc2c(c1)OCO2)Nc1ccc(Cl)cn1,-109.6*
Cc1cc(-c2onc3ccc(Cl)cc23)ccc1O,-91.3*
C/C(=N\Nc1ccccn1)c1cccs1,-147.9*
O=C(NC(=S)Nc1ccc(Br)cc1)C1CCCCC1,-68.5*
Cn1c(=O)c(C(=O)NC2CCCCCC2)c(O)c2ccccc21,-71.7*
CC(=O)C1=C(O)C(=O)N(c2ccc(Br)cn2)C1c1ccc(Br)cc1 (configuration not stated),-101.3*
Cc1ccccc1-n1c(C)cc(/C=C(\C#N)C(=O)NCC2CCCO2)c1C (configuration not stated),-93.6*
Clc1ccc(/C=N/Nc2nnc(Cl)c3ccccc23)cc1,-164.8*
SMILES,aSyn UTR act
CS(=O)Cc1cc(Sc2ccccc2)nc(-c2cccnc2)n1 (configuration not stated),-65.7*
COc1ccc(-c2cc3nc(CCl)[nH]c(=O)c3s2)cc1,71.2
CCC1(COC(=O)Nc2cccc(Cl)c2)COC1,-93.4*
COc1ccc(C(=O)/C=C/C(=O)N(CC(=O)NC2CCCCC2)Cc2ccc(F)cc2)c(O)c1,71.8
Cc1ccc(CNC(=O)c2ccc([N+](=O)[O-])o2)cc1,-70.1*
Cc1ccc(N=C2c3ccccc3C(=O)C2[N+](=O)[O-])cc1C (configuration not stated),-109.7*
O=C(CSc1nnc(-c2ccccn2)o1)Nc1ccccc1C(F)(F)F,-104.5*
Cc1ccc(C2=NNC(C(O)C(O)C(O)CO)S2)cc1 (configuration not stated),-66.5*
O=C(NNC(=O)c1ccccc1OCc1ccc(F)cc1)c1ccccc1O,67.5
CCC(=O)Nc1ccc(NC(=O)c2ccco2)c(OC)c1,-142.3*
Cc1ccnc(NC(=O)COc2ccc(Cl)cc2)n1,-83.5*
COc1cc(/C=N/N2CCOCC2)ccc1OCc1ccc(Cl)cc1,-66.4*
CN(C)CCNc1ncnc2c1sc1nc(N3CCOCC3)c3c(c12)CC(C)(C)SC3,71.6
c1ccn2c(SCc3cn4ccsc4n3)nnc2c1,-166.4*
C/C(=N\NC(=O)c1cccs1)c1cccnc1,-83.3*
COc1ccccc1Nc1nc(-c2cccnc2)cs1,-109.8*
COc1ccc(C2CC(c3cccs3)=NN2c2nc(-c3ccccc3)cs2)cc1OC (configuration not stated),-64.4*
CCOc1ccc(NC(=O)Nc2ccon2)cc1,-116.5*
COc1ccc(C(=O)NCCC2=CCCCC2)cc1OC,-81.0*
COc1cccc(-c2noc(C3CCCN(C(=O)c4ccccc4OC)C3)n2)c1 (configuration not stated),-84.9*
Cn1c(NC(=O)CCC2CCCCC2)cc(=O)n(C)c1=O,-62.8*
CCOC(=O)c1c(NC(=S)N2CCN(C)CC2)sc2c1CCN(C(=O)OCC)C2,-62.9*
CC1CCN(C(=S)NCCc2ccccc2)CC1,-138.0*
CC(C)(C)CC(=O)Nc1cccc(-c2cn3cccnc3n2)c1,-107.2*
COc1ccc(C(=O)N=c2sc3c(C)ccc(OC)c3n2C)cc1,-114.6*
SMILES,aSyn UTR act
Cn1c(C(=O)NC2CCCCC2)cc2c(=O)n3ccccc3nc21,-134.4*
CCn1nnnc1SCC(=O)Nc1ccc2c(c1)OCCO2,-118.2*
CCOC(=O)C1CCN(C(=O)COc2ccc(Cl)cc2)CC1,-75.5*
COC(=O)c1ccc(NC(=O)Nc2ccccc2F)cc1,-95.3*
O=S(=O)(NCC1(N2CCOCC2)CCCCC1)c1ccccc1Cl,-91.3*
O=C(/C=C/c1ccccc1O)c1ccc(Cl)cc1,-188.9*
